Measurements published in PubChem BioAssay AID720565 (National Center for Advancing Translational Sciences (NCATS), 2013).
Inconclusive results are not listed. The source made the active and inactive calls. Calls follow the shape of the dose curve; as a rule, active = well fitted activation curve with a large enough effect; inconclusive = small, poorly fitted or top-dose-only effect; inactive = no such curve, though single readings can be large or run the other way.
Potency is read from the fitted curve at half-maximal effect.

Assay: qHTS for small molecules that induce genotoxicity in ELG1 expressing cells: Confirmatory Assay for Cherry-picked Compounds; also: nearly all actives have a fitted effect of over 35% in size; as to activation: % of control where 0% means no effect
Details: ELG1-luciferase reporter cells, luminescence, 16 h; series mostly up to 46.1 µM; activation: at the top concentration
From the text: Cancer cells divide rapidly compared to normal cells in the body. During cell division, cancer cells need to duplicate their genome by DNA replication. The failure of genome duplication leads to cancer cells' death. Therefore, inhibitors of DNA replication could specifically kill cancer cells. Based on this concept, many chemotherapeutic agents were developed and have been used to treat cancer patients. However, there are a limited number of agents available in the clinical setting, and some of those that do exist have low efficacy and severe side effects. Therefore, if we can find the compounds that effectively block DNA replication either by directly damaging DNA or by inhibiting other cellular mechanisms, the options for cancer treatment will be broadened. We developed a quantitative high-throughput ELG1-luciferase reporter gene assay. Since the level of human ELG1 protein is enhanced in response to genetic stresses, increases in luciferase activity can be used to identify compounds that cause genetic stress. The data herein is the result of the confirmation assay against the cherry picked compounds selected from the primary qHTS (AID 504466). Activation is the desired outcome for this assay. NIH Chemical Genomics Center [NCGC] NIH Molecular Libraries Probe Centers Network [MLPCN] MLPCN Grant: MH092164 Assay Provider: Kyungjae Myung, National Human Genome Research Institute, NIH
For genotoxicity screening, 2,000 cells/ well (5 uL volume) were dispensed into white, solid-bottom 1536-well plates using a solenoid-based dispenser. Following transfer of 23 nL compound or DMSO vehicle by a pin tool, the plates were incubated 16 hr at 37 C, 5% CO2. Five microliter of ONE-Glo reagent (Promega) was then added to each plate. The assay plates were incubated for 30 min at room temperature followed by quantification of the luciferase activity using the PerkinElmer ViewLux CCD-based plate reader.
With `CCCC(=O)O[C@@H]1[C@@H](C)[C@@]2(O)[C@@H](C=C(CO)C[C@]3(O)C(=O)C(C)=C[C@@H]23)[C@@H]2C(C)(C)[C@]12OC(=O)CCC` the Potency was 99.6 nM (active).
In the case of `CCCSc1ccc2nc(NC(=O)OC)[nH]c2c1`, the Potency is reported as 8880 nM (active).
In the case of `O=C(CCl)c1ccc(O)c(O)c1`, the “activation” value is reported as -1.84% (inactive).
For `C=C(C)[C@@]12OC3(c4ccccc4)O[C@@H]1[C@@H]1[C@@H]4O[C@]4(CO)[C@@H](O)[C@]4(O)C(=O)C(C)=C[C@H]4[C@@]1(O3)[C@H](C)[C@H]2OC(=O)/C=C/C=C/c1ccccc1`, the Potency was 50 nM (active).
For `CC(=O)OCC1=C[C@H]2[C@@H]3C(C)(C)[C@]3(OC(=O)Cc3ccccc3)C[C@@H](C)[C@]2(O)[C@@H]2C=C(C)C(=O)[C@@]2(O)C1`, the Potency was 396 nM (active).
For `CCCCCCCCCCCCCC(=O)O[C@@H]1[C@@H](C)[C@@]2(O)[C@H](C=C(CO)C[C@]3(O)C(=O)C(C)=C[C@@H]23)[C@@H]2C(C)(C)C12OC(C)=O` (some centres not stated), the Potency was 8.9 nM (active).
With `C[C@@H]1C[C@@H]2[C@H]([C@H]3C=C(COC(=O)c4ccccc4)[C@@H](O)[C@]4(O)[C@@H](O)C(OC(=O)c5ccccc5)=C[C@@]14C3=O)C2(C)C` the Potency was 500 nM (active).
